Columns and labels:
Test in all cases: PBM binding z-score (relative to random genomic background probes); higher = stronger binding; sequences stand for … in GC…GCGATTGACAGCGTAGAATGAAGG
[1] = test system: FXR:RXRa (NR concentration 270 nM, RXRa partner concentration 90 nM)
Outline: (§1)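 Binding z-scores take random background probes as their reference. They come from custom Agilent 4×180K protein-binding microarrays incubated 1 h with ligand-free nuclear receptor dimers, with antibodies against each partner (one per run) detecting binding. Scanned fluorescence was regression-normalized.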

[2] = test system: LXRa:RXRa (NR concentration 270 nM, RXRa partner concentration 90 nM)
Outline: as §1

[3] = test system: LXRa homodimer (NR concentration 270 nM)
Outline: as §1

[4] = test system: LXRb:RXRa (NR concentration 270 nM, RXRa partner concentration 90 nM)
Outline: as §1

[5] = test system: LXRb homodimer (NR concentration 270 nM)
Outline: as §1

[6] = test system: PPARa:RXRa (NR concentration 270 nM, RXRa partner concentration 90 nM)
Outline: as §1

[7] = test system: PPARg:RXRa (NR concentration 180 nM, RXRa partner concentration 90 nM)
Outline: as §1

[8] = test system: PPARg:RXRa 270nM:90nM, anti-RXR (NR concentration 270 nM, RXRa partner concentration 90 nM)
Outline: as §1

[9] = test system: PPARg:RXRa 30nM:10nM, anti-RXR (NR concentration 30 nM, RXRa partner concentration 10 nM)
Outline: as §1

[10] = test system: PPARg:RXRa 90nM:30nM, anti-RXR (NR concentration 90 nM, RXRa partner concentration 30 nM)
Outline: as §1

[11] = test system: PPARg:RXRa DBDmut IVT, anti-RXR (DBD mutation: RXRa K156A/R161A, NR concentration 270 nM, RXRa partner concentration 90 nM)
Outline: as §1

[12] = test system: PPARg:RXRa IVT, anti-PPARg (NR concentration 270 nM, RXRa partner concentration 90 nM)
Outline: as §1

[13] = test system: PPARg DBDmut:RXRa IVT, anti-PPARg (DBD mutation: PPARg1 K132A/R137A, NR concentration 270 nM, RXRa partner concentration 90 nM)
Outline: as §1

[14] = test system: PPARg DBDmut IVT, anti-PPARg (DBD mutation: PPARg1 K132A/R137A, NR concentration 270 nM)
Outline: as §1

[15] = test system: PPARg homodimer (NR concentration 180 nM)
Outline: as §1

[16] = test system: PXR:RXRa (NR concentration 270 nM, RXRa partner concentration 90 nM)
Outline: as §1

[17] = test system: PXR homodimer (NR concentration 270 nM)
Outline: as §1

[18] = test system: RARa:RXR (NR concentration 270 nM, RXRa partner concentration 90 nM)
Outline: as §1

[19] = test system: RARa homodimer (NR concentration 270 nM)
Outline: as §1

[20] = test system: RARb:RXRa (NR concentration 270 nM, RXRa partner concentration 90 nM)
Outline: as §1

| Sequence | PBM binding z-score [1] | PBM binding z-score [2] | PBM binding z-score [3] | PBM binding z-score [4] | PBM binding z-score [5] | PBM binding z-score [6] | PBM binding z-score [7] | PBM binding z-score [8] | PBM binding z-score [9] | PBM binding z-score [10] | PBM binding z-score [11] | PBM binding z-score [12] | PBM binding z-score [13] | PBM binding z-score [14] | PBM binding z-score [15] | PBM binding z-score [16] | PBM binding z-score [17] | PBM binding z-score [18] | PBM binding z-score [19] | PBM binding z-score [20] |
| --- | --- | --- | --- | --- | --- | --- | --- | --- | --- | --- | --- | --- | --- | --- | --- | --- | --- | --- | --- | --- |
| CTCGAAAGGTCGTGCTCAGGTGTGTATACCAAAC | 5.43 | 3.78 | 0.295 | 3.62 | 0.401 | 4.72 | 2.43 | 3.56 | 1.06 | 2.46 | 0.974 | 2.05 | 0.571 | -0.156 | 3.36 | 3.32 | 0.146 | 4.07 | -0.478 | 3.99 |
| ACTATCAGTTGACTTAGGGCAACCGATACGACGC | 0.0979 | 0.0623 | 0.0822 | -0.0416 | 0.543 | 0.113 | 0.908 | 0.0453 | 0.141 | 0.385 | -0.371 | 0.386 | 0.456 | 0.545 | 0.231 | -0.0461 | 0.241 | 0.465 | 0.08 | 0.877 |
| CCTATTAGTTGACCATAAGGGCAACCCAAGCTCG | 1.15 | 0.607 | 0.597 | 0.677 | 0.607 | 0.81 | 0.661 | 0.62 | 0.211 | 0.475 | 0.483 | 0.597 | 0.502 | 0.375 | 1.63 | 1.12 | 1.26 | 1.22 | 1.66 | 1.53 |
| CGAACTAGGTCAGAACAGGACAGCGAAGGATGAT | 1.13 | 0.841 | -0.226 | 0.393 | -0.43 | 3.3 | 5.21 | 4.4 | 1.79 | 3.38 | 6.88 | 7.17 | 2.58 | 2.2 | 1.18 | 0.861 | -0.18 | 1.86 | 0.0245 | 2.88 |
| AATACCGGGTCACTAGGCCAGAGTAGGTACGAAT | 4.09 | 3.51 | 0.369 | 2.69 | 0.134 | 5.09 | 6.97 | 5.93 | 2.96 | 4.9 | 4.09 | 6.04 | 0.988 | 0.334 | 1.7 | 2.32 | -0.108 | 3.37 | 0.616 | 3.47 |
| ATCGAAAGGTCGACGAGGTGAGTATCCACCGTTT | 3.97 | 3.28 | -0.0498 | 2.63 | 0.248 | 4.28 | 2.41 | 3.45 | 0.781 | 2.21 | 0.709 | 1.86 | 0.578 | 0.779 | 1.21 | 2.78 | 0.403 | 3.19 | 0.424 | 3.84 |
| GGAACGAGGGCAGGTTGATAGCAGAGTTTGATGG | 0.204 | 0.00952 | -0.393 | 0.00491 | -0.45 | 0.686 | 0.674 | 0.307 | -0.182 | 0.0591 | 2.17 | 1.68 | -0.931 | -0.47 | 0.542 | 0.273 | 0.636 | 0.164 | 0.17 | 1.87 |
| TCTTGTAGATCAACAGGAGGTTAAGAGAGATCGA | -0.193 | 1.14 | -0.121 | 0.527 | -0.544 | 1.3 | 0.126 | 1.38 | 2.38 | 1.73 | 1.53 | 0.53 | 0.135 | -0.105 | -0.206 | 0.838 | -0.445 | 0.613 | -0.275 | 0.493 |
| ACTAGTTGGTCTGCTGAGGTCACACACAATTCGG | 2.8 | 2.9 | 1.91 | 3.28 | 0.53 | 3.39 | 1.35 | 1.95 | 0.572 | 1.35 | 0.557 | 1.95 | 0.686 | 1.46 | 2.32 | 4.42 | 1.43 | 3.73 | 0.842 | 3.2 |
| GCTATTAGTTGAAAAGGCAACCGAATGATTCTCG | -0.25 | -0.013 | -0.222 | -0.163 | -0.383 | 0.216 | 0.532 | 1.07 | 0.168 | 0.651 | -0.116 | -0.52 | 0.324 | 0.295 | 1.02 | -0.0791 | 0.363 | 0.226 | 0.557 | 0.109 |
| ATATGTAGGTTACATCCGTGTCATTCAGGCTATG | 0.799 | 4.06 | 0.794 | 1.81 | 0.59 | 3.6 | 5.07 | 4.33 | 1.88 | 3.27 | 7.68 | 7.5 | 2.03 | 4.51 | 1.36 | 0.878 | 0.202 | 0.935 | 0.528 | 1.28 |
| CGTCTAAGTTCAACTAAGGTAACGTAAAGCACGC | 5.42 | 4.54 | 1.66 | 2.8 | 0.991 | 3.67 | 1.24 | 2.06 | 0.533 | 1.24 | 0.256 | 0.683 | 0.378 | 0.759 | 1.95 | 5.04 | 4.82 | 3.08 | 1.48 | 4 |
| CGTCCAAGCTCAATGCTAGGTCAGTGAAAGCATT | -0.232 | -0.0286 | 0.428 | -0.0522 | -0.887 | 0.167 | -0.576 | -0.605 | -0.752 | -0.627 | 0.189 | 0.0626 | -1.2 | -1.34 | -0.137 | 0.0332 | -0.275 | 0.319 | -0.477 | 0.961 |
| ACAGACAGGTGAGTGAAGGTAACTGAGCTGGACG | 0.439 | -0.0639 | -0.513 | -0.288 | -0.405 | 0.393 | 0.534 | 0.106 | -0.146 | -0.11 | 0.252 | 0.903 | -0.468 | -0.756 | -0.197 | 0.0727 | -0.00734 | 0.487 | -0.0985 | 0.632 |

— the supplement of paper PMC6555819
